Assay results: the supplement of paper PMC3334620
Over roughly 33,000 sequences, “E-score (-0.5 to 0.5)” has its median near -0.0034; the highest 2% begin near 0.25. The full list was thinned out, with the highest values kept by preference.

Molecular target: T1, Yap3 (UniProt P38749)
T1 sequence: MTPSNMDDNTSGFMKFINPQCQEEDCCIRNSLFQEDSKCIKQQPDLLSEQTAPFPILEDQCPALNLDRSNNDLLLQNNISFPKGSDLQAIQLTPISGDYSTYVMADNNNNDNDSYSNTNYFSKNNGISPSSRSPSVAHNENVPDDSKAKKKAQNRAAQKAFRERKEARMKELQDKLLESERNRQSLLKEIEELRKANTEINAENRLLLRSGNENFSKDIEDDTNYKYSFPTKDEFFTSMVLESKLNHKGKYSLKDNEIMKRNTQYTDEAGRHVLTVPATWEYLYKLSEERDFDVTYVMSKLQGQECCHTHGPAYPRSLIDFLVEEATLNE
Assay: PBM E-score (8-mer binding enrichment) (E-score (-0.5 to 0.5)); higher = stronger / more preferred TF binding
Details: protein concentration: 100 nM; construct: GST-full length
Description: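 Universal 'all 10-mer' protein binding microarrays (Agilent AMADID 015681) probed with GST-tagged S. cerevisiae TFs (full-length or DBD) made by in vitro transcription/translation (PURExpress), about 100-200 nM. Bound TF was detected with fluorescent anti-GST. Each ungapped 8-mer (which stands for itself and its reverse complement) is scored by the PBM enrichment score (E-score), a modified Wilcoxon-Mann-Whitney statistic from -0.5 to +0.5, computed with the Universal PBM Analysis Suite. Scale: above 0.35 generally sequence-specific binding.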

Sequence | PBM E-score
AGATGACG | 0.108
AATTACTA | 0.325
ATATGCGG | 0.0287
CCAGCAAA | 0.0803
AGTAAAAA | 0.208
ATCGCTGG | -0.223
AGCAACGA | 0.117
AATAAAAC | 0.315
TAAAGTGA | 0.263
CTTGGTAC | 0.172
GCTCACAA | 0.0362
ATACAGAT | 0.11
ACAGGGTG | -0.126
CTAATAAC | 0.15
GAGTCATC | -0.00184
ATGCGCCG | 0.00281
CTGACACC | -0.174
CCCTTTTC | -0.00476
CGGTGTGA | 0.115
CCACTAAG | 0.0472
ACTATTTC | 0.224
CCAGGGAA | -0.188
GGCTCTGA | -0.03
GATTTCAA | 0.0767
GGTCGCCA | -0.186

Sequence | PBM E-score
GATTAAAA | 0.192
ACAGAAAC | 0.285
TGGCCACA | -0.0477
GAAGACGC | -0.0463
AGCGCTTA | 0.0641
AAGTACGG | -0.0366
AAAACTAT | 0.182
ACGTAAAG | 0.184
GTTATGTA | 0.151
ATTTGTCA | 0.313
CCCGACCG | -0.3
ACAAAATA | 0.175
AATTACGT | 0.308
CGAGTGTA | -0.0629
ATCATAAT | 0.293
CTTATTTC | 0.251
AGTTATTA | 0.184
CTCAGACA | 0.087
TATCTCAA | 0.256
GGCGAAAA | 0.256
CATAACAA | 0.18
CATGATTC | 0.0254
AGATAAGG | -0.0911
CCTGCGCA | -0.158
ACCTGGTC | -0.115

Sequence | PBM E-score
GGAGTAAA | 0.267
AATAACAG | 0.149
AAGATGAT | 0.0727
TATGAATA | 0.266
CATGGGCA | -0.0447
ATTAGGTA | 0.167
AATCCCGG | -0.139
AAAATGAT | 0.265
CTGTACGA | 0.0353
AATGCGAC | 0.106
CCGCTAGG | -0.128
ATTAATTA | 0.241
CAAATGAC | 0.0524
AAAATACT | 0.0626
ACTTCATC | 0.0677
CGCAATAA | 0.191
TAAAATTA | 0.28
CATATAAG | 0.113
GTGCCCAA | -0.0496
TATAGATA | 0.0759
AAGTATAT | 0.135
TCTGGCCA | -0.0631
CTTTGTAC | 0.0552
GCAATTAA | 0.112
ACTGGACC | -0.196

Sequence | PBM E-score
ATCATAAA | 0.193
CAAGAAAC | 0.197
ACTTGTCC | 0.0688
AATATATC | 0.157
CATAACCA | 0.0668
ACTTGTCT | -0.0439
ACTAACAG | 0.315
GTCTAGCA | 0.0493
ACACCACC | -0.209
AGCGAGAA | -0.0207
GTGAGGCA | 0.0355
ACGTAGTG | 0.0166
ATTATAAA | 0.231
CACAGTAG | 0.0618
TATTAATA | 0.301
CGCCATCC | -0.247
CCTTTGTA | -0.135
AGCTCTAT | 0.0447
GAACAAAA | 0.346
CAAAGTGA | 0.0818
ATATTAGA | 0.175
GGTAATAA | 0.165
ATTACTGA | 0.154
AGGATTGA | 0.129
ACTTTGTA | 0.0238

Sequence | PBM E-score
ACCACCAC | -0.00648
AATATAAT | 0.179
TATGTAAA | 0.262
AGTAATAC | 0.113
AATTAGTG | 0.269
AGTATAAG | 0.193
GCTTTGTA | 0.259
ATTTATTC | 0.212
ACAAAAAG | 0.239
AACAACAA | 0.259
AGCAACGC | -0.0123
AGAAATTG | 0.266
ACAAACAA | 0.173
TACCCAAA | 0.0436
GTACTAAA | 0.21
AGTAAACT | 0.0322
GCAAAACC | -0.0668
GACTTACC | -0.11
ATGAAAAG | 0.122
ATTTAGTC | 0.167
AGTACGAA | 0.245
AAGAGATT | 0.0728
GCTAGGAC | -0.11
AAATCCAT | 0.29
ATGTATTA | 0.178

Sequence | PBM E-score
CATAAGTC | 0.112
AAATGTAA | 0.227
GTTAGTAA | 0.217
ACGTAAAA | 0.198
CGCAGGTA | -0.116
CAGTTTGC | 0.124
ACGGAAAT | 0.323
ACATGGCA | -0.0266
AGATTCGC | -0.0247
CCATTTGA | -0.0292
TTAAATAA | 0.155
CATTGTAA | 0.172
CGTATTTA | 0.313
TGATTAAA | 0.113
CCTGGGTA | -0.172
ATCAGTTA | 0.272
CGCAGCGA | -0.0766
CAACATAG | 0.144
CGATTAGC | -0.102
AATTTGAT | 0.0887
ATCTACTA | 0.185
ATTATTCC | 0.248
AAGGGTGA | -0.0745
TCGATTAA | 0.308
ATTAGATA | 0.178

Sequence | PBM E-score
TGACGTCA | 0.331
AGATCTAC | 0.0426
ACTGAAAG | 0.114
ACCGCGAA | -0.00285
CATGAACC | 0.0622
ACTGGTAA | 0.184
CGCGTCGA | 0.0342
CAGGGTCC | -0.29
AAACGTAT | 0.145
AAATATAG | 0.117
AACTAGGT | 0.154
AGAGGTAT | 0.256
ACTAAGAC | -0.0709
GTCAGCCA | -0.0924
GGTGGCGA | -0.0578
CATTAAAA | 0.281
TAATCAAA | 0.285
GGACTGTA | -0.0642
CATAAAAA | 0.186
GAGTGGAC | -0.0806
ATTTAGCC | 0.0798
AGATTATG | 0.129
CTGCACTA | 0.262
ATCTTTCA | 0.207
